Source: PubChem
HSF1 inhib: HSF1 inhibitors in luciferase reporter cells, primary screen, cell-based, NIH3T3, luminescence | NIH3T3-HGL HSE-luciferase, MG132-induced, luminescence 8 h; hits give low values | activity change, negative = inhibition, % at 7.5 µM (by protocol) | 300,000 compounds, 0.77% hits;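 active = more than half of replicate wells show activity change below -50%, luminescence cut by over half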;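 also: luciferase reports HSF-1 transcriptional activity via heat shock element; 0% = median of DMSO wells and -100% = zero luminescence signal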
MITF TRPM1 HTS: activators of MITF-driven TRPM1 promoter reporter, primary screen, cell-based, SK-MEL-5, luciferase, single point | SK-MEL-5 TRPM1-promoter luciferase, 24 h; % of positive control, neutral wells = 0 | activation, % at 12.5 µM | 300,000 compounds, 0.75% hits;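 active = mean activation of at least 80% with every replicate also reaching 80%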;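 also: 0% = neutral control wells and 100% = parthenolide positive control wells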
esBAF inh: Bmi1 luciferase reporter increase in mESCs, primary screen, esBAF inhibitor project, mouse ES cells, Bmi1 luciferase knock-in, single point | 24 h; 100% = twice the neutral-well signal | reporter increase, % at 12.5 µM | AID 602393, 2012 | 350,000 compounds, 2% hits; in the data active = activation above about 40%;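 also: 0% = median of the plate's neutral control wells and 100% = double that signal; a rise in the Bmi1 reporter signal indicates esBAF inhibition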
Wnt bcat act: Wnt/beta-catenin pathway activators, primary screen, cell-based, plate reader, single point; AID 743398, 2014; 300,000 compounds, 1.2% hits; activation, % at 9.35 µM; Wnt/beta-catenin reporter cell assay, activator; in the data active = activation above about 30%, passing the limit was not always enough;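 also: 0% = neutral control wells and 100% = positive control wells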
HSF1 activator: HSF-1 activators, primary screen, NIH3T3-HGL cells, MG132 stress, luminescence, single point. NIH3T3-HGL HSF-1 luciferase reporter, 8 h; 100% = twice DMSO control signal. activation, % at 9 µM. 300,000 compounds, 1.7% hits;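 active = mean replicate activation of at least 50% with a set share of replicates each reaching 50%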;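 also: 0% = median of the neutral control wells and 100% = twice that signal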
Starred values were filed as active, the others as inactive. A selection: hits, their analogues and other compounds. The true share with any hit is near 3.8%.

Screening C/C(CC1(O)C(=O)N(Cc2ccccc2)c2ccccc21)=N\O (stereo unspecified) returned HSF1 inhib -5, MITF TRPM1 HTS -4, esBAF inh -10, Wnt bcat act 2 and HSF1 activator -12.
O=C(Nc1ccc(S(=O)(=O)N2CCOCC2)cc1)c1ccc(Cl)cc1Cl was read as HSF1 inhib -67*, MITF TRPM1 HTS 36, esBAF inh -8, Wnt bcat act 6 and HSF1 activator -74.
C[C@H](CO)N1C[C@H](C)[C@@H](CN(C)S(=O)(=O)c2cn(C)cn2)Oc2cc(C#Cc3ccccc3)ccc2S1(=O)=O was read as esBAF inh -3.
For C[C@@H]1CN([C@@H](C)CO)S(=O)(=O)c2ccc(C3=CCCCC3)cc2O[C@H]1CN(C)Cc1cccc(C(=O)O)c1 the results were esBAF inh 4.
Screening COc1cccc(C(=O)Nc2ccc3c(c2)OC[C@@H](C)N(C)C[C@H](C)[C@@H](OC)CN(C)C3=O)c1 returned esBAF inh 8.
Cc1c(C(=O)Nc2cnccn2)oc2ccccc12 was read as HSF1 inhib 5, MITF TRPM1 HTS 7, esBAF inh 61*, Wnt bcat act 5 and HSF1 activator 8.
Screening Cc1nnc(SCc2ccc(F)cc2Cl)s1 returned HSF1 inhib 12, MITF TRPM1 HTS 72, esBAF inh 50* and HSF1 activator 35.
For O=C1Nc2ccccc2/C1=C/C(=O)c1cccs1 the results were HSF1 inhib -65*, MITF TRPM1 HTS -43, esBAF inh -13, Wnt bcat act -4 and HSF1 activator -71.
Screening O=C(CN1C(=O)c2ccccc2S1(=O)=O)N1CCCCC1 returned HSF1 inhib 11, MITF TRPM1 HTS -11, esBAF inh -2, Wnt bcat act 26 and HSF1 activator 54*.
`O=C(Nc1ccccc1)OCCCCOC(=O)Nc1ccccc1` gave MITF TRPM1 HTS -9, esBAF inh -2 and Wnt bcat act 0.
For COc1ccc(-n2cc(CNCCc3cscn3)c(-c3ccccc3Cl)n2)cc1 the results were HSF1 inhib 28, Wnt bcat act -3 and HSF1 activator 59*.
Cc1noc(C(=O)Nc2ccc3c(c2)OCO3)c1Cl was read as HSF1 inhib 9, MITF TRPM1 HTS 55, esBAF inh 51*, Wnt bcat act 12 and HSF1 activator 10.
`Cc1occc1C(=O)N/N=C/c1ccc2c(c1)OCO2` gave HSF1 inhib 25, MITF TRPM1 HTS 8, esBAF inh -27, Wnt bcat act 38* and HSF1 activator 34.
CCOC(=O)N1CCN(C(=O)c2cc(COc3ccc(Cl)cc3OC)on2)CC1 was read as HSF1 inhib 7, MITF TRPM1 HTS 0, esBAF inh 2, Wnt bcat act 0 and HSF1 activator 40.
Cn1c(=N)n(CC(=O)c2cccs2)c2ccccc21 was read as HSF1 inhib 7, MITF TRPM1 HTS 12, esBAF inh 44*, Wnt bcat act 29 and HSF1 activator 12.
COc1ccc(N2CC(NC(=O)NC(C)(C)C)CC2=O)cc1 (stereo unspecified) was read as HSF1 inhib -5, MITF TRPM1 HTS -10, Wnt bcat act -3 and HSF1 activator 0.
For N#C/C(C(=O)N1CCOCC1)=C1/SC(Cc2ccccc2Cl)C(=O)N1c1ccccc1 (stereo unspecified) the results were HSF1 inhib -5, MITF TRPM1 HTS 3, Wnt bcat act 35* and HSF1 activator 3.
Screening COc1ccc(S(=O)(=O)N(C)C[C@@H]2OCCCC[C@H](C)Oc3ccc(NS(=O)(=O)c4ccc(C)cc4)cc3C(=O)N([C@H](C)CO)C[C@H]2C)cc1 returned esBAF inh -1.
COc1ccc(Cc2nc3ccc(C(=O)N4CCCC4)cc3o2)cc1 was read as HSF1 inhib 15, MITF TRPM1 HTS 57, esBAF inh 71*, Wnt bcat act 29 and HSF1 activator 32.
`Nn1cnnc1SCC(=O)Nc1ccc(C2CCCCC2)cc1` gave HSF1 inhib -3, MITF TRPM1 HTS 23 and HSF1 activator 2.
Cc1ccn2c(C(=O)N/N=C\c3ccccc3[N+](=O)[O-])c(C)nc2c1 was read as HSF1 inhib 38, MITF TRPM1 HTS -6, esBAF inh 6, Wnt bcat act 6 and HSF1 activator 78*.
For CC(C)c1nnc(NC(=O)c2nc(S(=O)(=O)Cc3ccccc3F)ncc2Cl)s1 the results were HSF1 inhib -80*, Wnt bcat act -7 and HSF1 activator -82.
CCOC(=O)C(C)(C)N(Cc1ccc(Cl)cc1)S(=O)(=O)c1ccc(Cl)c([N+](=O)[O-])c1 was read as HSF1 inhib 33 and HSF1 activator 66*.
`Cc1cccc(N(Cc2cc(=O)[nH]c3ccccc23)C(=O)CCl)c1` gave HSF1 inhib 0, MITF TRPM1 HTS -75, Wnt bcat act 1 and HSF1 activator 7.
`CO[C@@H]1CN(C)C(=O)c2cc(NC(=O)C3CCC3)ccc2OC[C@H](C)N(Cc2nccs2)C[C@@H]1C` gave esBAF inh -4.
For COCCNC(=O)C[C@H]1CC[C@@H](NS(=O)(=O)c2ccc(C)cc2)[C@H](CO)O1 the results were esBAF inh 0.
Screening C[C@@H]1CN([C@H](C)CO)C(=O)c2cc(NC(=O)CCC(F)(F)F)ccc2O[C@@H]1CN(C)S(=O)(=O)c1ccc(F)cc1 returned esBAF inh -7.
Screening COc1ccc(NC(=O)NCCC2=CCCCC2)cc1 returned HSF1 inhib 34, MITF TRPM1 HTS 56, Wnt bcat act 52* and HSF1 activator 72*.
Screening c1ccc(COc2ccc(-c3csnn3)cc2)cc1 returned HSF1 inhib 22, MITF TRPM1 HTS 94*, esBAF inh 47* and HSF1 activator 44.
`C[C@@H]1CN([C@H](C)CO)C(=O)Cc2cc(NS(=O)(=O)c3cccs3)ccc2O[C@@H]1CN(C)C` gave esBAF inh 0.
Screening O=C(Nc1nnc(SCc2ccc(F)cc2)s1)c1ccccn1 returned HSF1 inhib 164, MITF TRPM1 HTS -3, Wnt bcat act 1 and HSF1 activator 223*.
Screening CCOC(=O)/C(C#N)=C1/C=CN(c2ccc(C)cc2)C=N1 returned HSF1 inhib 9, MITF TRPM1 HTS 60, esBAF inh 47*, Wnt bcat act 20 and HSF1 activator 9.
`Cc1cccc(C(=O)Oc2ccc(/C=N/O)cc2)c1` gave HSF1 inhib 5, MITF TRPM1 HTS 127*, esBAF inh 76*, Wnt bcat act 11 and HSF1 activator -1.
